# Screens deposited in PubChem BioAssay by several laboratories.
# PP1 counter = PP1-alpha phosphatase inhibitors, primary screen, counter-screen for PP5 inhibitor project, biochemical, fluorescence, OMFP substrate, single point; AID 2235, 2010; inhibition, % at 6.7 µM; purified PP1alpha; 320,000 compounds, 0.9% hits;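 active = inhibition above the mean inhibition of all tested compounds plus 3 SD, computed separately for each screening campaign, cut at about 15% in these data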
# Target sequence (P62136 whole entry, looked up): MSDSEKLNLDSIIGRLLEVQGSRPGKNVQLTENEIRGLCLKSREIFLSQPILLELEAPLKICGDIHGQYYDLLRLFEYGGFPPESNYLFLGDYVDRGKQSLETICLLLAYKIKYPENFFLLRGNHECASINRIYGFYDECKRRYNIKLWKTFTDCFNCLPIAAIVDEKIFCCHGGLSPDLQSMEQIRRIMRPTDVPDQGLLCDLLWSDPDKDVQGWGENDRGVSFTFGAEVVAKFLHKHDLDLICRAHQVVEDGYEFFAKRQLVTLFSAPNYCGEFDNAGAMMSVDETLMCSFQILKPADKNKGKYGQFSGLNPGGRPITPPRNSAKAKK
# Granule exo inh = LAMP-1 surface exposure blockers, TALL-104 cells – cell-based, flow cytometry, MLPCN library, primary screen. TALL-104 LAMP-1 surface exposure; cells stimulated with thapsigargin and PMA. inhibition, % at 10 µM. 360,000 compounds, 0.66% hits. AID 651702, 2012;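 active = inhibition above about 55%, limit read from the data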
# IDE act = human IDE activators in live cells, primary screen, fluorescence polarization, HEK cells, FAbeta-B substrate. activation, % at 5.96 µM. 340,000 compounds, 0.073% hits. AID 493087, 2011. Insulin-degrading enzyme (Homo sapiens), P14735. FAbeta-B cleavage; 0% vehicle, 100% cell-free pure enzyme wells;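 active = activation above the mean of all tested compounds plus 3 SD, set per screening campaign, cut at about 17% in these data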
# IDE cell inh = human IDE inhibitors in live cells, primary screen, fluorescence polarization, HEK cells, FAbetaB substrate | FAbetaB cleavage | inhibition, % at 5.59 µM | 320,000 compounds, 0.41% hits;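 active = percent inhibition above the average of all tested compounds plus 3 SD, set per screening campaign, cut at about 16% in these data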;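 also: IDE supplied by intact live HEK cells; FP after avidin binding of uncleaved biotin substrate so inhibition keeps polarization high; 0% = DMSO wells and 100% = 60 µM reference IDE inhibitor Ii1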
# SKKanGAS inh = S. pyogenes SKKanGAS growth inhibitors in kanamycin, primary screen, streptokinase expression inhibitor project, SKKanGAS strain, BacTiter-Glo luminescence | 6 h | inhibition, % at 7.5 µM | 300,000 compounds, 1.3% hits;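 active = mean replicate score, as percent of positive control median, at least 50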;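 also: strain carries kanamycin resistance gene driven by streptokinase promoter and grows in 40 µg/ml kanamycin; loss of luminescence reflects streptokinase promoter inhibition or plain growth inhibition; 0% = median of DMSO wells and 100% = positive control at its reference dose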
# PP5 inh = PP5 phosphatase inhibitors, primary screen, biochemical, fluorescence; purified PP5c, OMFP substrate fluorescence; inhibition, % at 6.7 µM; 320,000 compounds, 0.18% hits;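 active = inhibition above the campaign's mean inhibition across all tested compounds plus 3 SD, cut at about 9.5% in these data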;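 also: 0% = DMSO only and 100% = 100 µM cantharidin control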
# * marks the source's active call; other numbers are inactive results; ? = inconclusive; . = not tested or not shown. Compounds with a hit are over-represented: about 2.8% of the library has one in this group of screens.
SMILES,PP1 counter,Granule exo inh,IDE act,IDE cell inh,SKKanGAS inh,PP5 inh
O=C(O)c1ccccc1-c1ccccc1C(=O)Nc1ccc2c(c1)[nH]c(=O)c1ccccc12,15*,2,0,3,6,2
C=CCOc1ccc(CN(C)Cc2nc3cc(C(F)(F)F)ccc3c(=O)[nH]2)cc1,0,15,1,-6,6,3
COc1ccc(CCNC(=O)COC(=O)c2cc(S(=O)(=O)N3CCOCC3)ccc2C)cc1OC,.,-2,-3,2,.,.
COc1ccccc1C(=O)NC(=O)CSc1nncn1C(C)C,2,-3,2,2,-3,2
O=C(O)c1ccccc1NC(=O)c1ccccc1Nc1ccccc1,17*,-2,7,4,11,5
COc1ccc(NC(=O)c2cc(-c3ccc(C)c(C)c3O)n[nH]2)cc1Cl,3,24,-2,6,57*,1
CC(CCc1ccccc1)NC(=O)CNC(=O)c1ccccc1Br (centres undefined),0,-1,2,-1,-1,-1
O=C(NCc1nnc2c(C(F)(F)F)cc(Cl)cn12)c1cccs1,4,-3,-2,4,8,2
CCn1c(=O)c(C(=O)NCCc2ccccc2)c(O)c2ccccc21,-2,14,5,3,13,3
Cc1ccc(/C(=N/Nc2nc3ccccc3s2)C2=C(O)c3ccccc3C2=O)cc1,3,-3,5,1,57*,2
Nc1nnc(SCC(=O)NNC(=O)c2ccccc2F)s1,.,-1,-4,5,.,.
O=[N+]([O-])c1cnc(Sc2ccncn2)s1,0,61*,-5,0,18,0
C/C(=N/NC(=O)CNC(=O)C(c1ccccc1)c1ccccc1)c1ccco1,-6,-3,1,3,55*,-4
O=C(COc1ccc2ccc(=O)oc2c1)NC1CCN(Cc2ccccc2)CC1,-2,4,-6,1,3,0
Cc1ccc(-n2[nH]c(C)c(/C=N/NC(=O)c3ccc(O)cc3O)c2=O)cc1,5,7,4,1,102*,4
O=C(Nc1ccccc1-c1nc2ccccc2[nH]1)c1sc2ccccc2c1Cl,-5,.,.,-5,64*,-1
c1ccc(CN2CCN(c3nc4ccccc4c4ccccc34)CC2)cc1,-1,4,1,-5,76*,-2
CC(=O)N/N=C/c1cc(C)n(-c2ccc(Br)cc2)c1C,7,-3,-3,-2,0,4
COc1ccc(NC2=NCC(Cc3ccc(Br)cc3)S2)cc1 (centres undefined),16*,16,-1,-6,?,4
COC(=O)c1sc(-c2ccc(C(C)(C)C)cc2)cc1NC(=O)c1ccccc1C(=O)O,3,-4,4,2,54*,4
Oc1[nH]c2c(Cl)cc(Cl)cc2c1N=NC(=S)NCC1CCCO1 (centres undefined),12,-12,3,-6,95*,1
COc1ccc(C2CC(c3cccs3)=NN2C(=O)CSc2nc3c(cnn3-c3ccccc3)c(=O)[nH]2)cc1 (centres undefined),-2,15,-5,0,64*,6
CC(=O)Nc1ccc(S(=O)(=O)Nc2cc(S(=O)(=O)N3CCCCC3)ccc2O)cc1,.,-3,3,.,.,.
COc1c(/C=N/Nc2ccc(C(=O)O)cc2)c(CCN(C)C(C)=O)cc2c1OCO2,-2,-3,1,0,-6,3
